PubChem BioAssay (EPA / NIEHS)
Results filed as inconclusive are left out. Active and inactive are the calls of the source. The calls were made as follows, unless noted: active = hit-call score of the fitted dose curve at least 0.9, where 1 is the maximum; inactive = score below 0.9.

Assays:
[1] = read-out: E-selectin (Homo sapiens) (UniProt P16581); assay: BSK_SAg_Eselectin: BioMAP Diversity Plus: SAg Assay for Eselectin Biomarker Activity (AID 2283091); conditions: primary human HUVEC with PBMC; actives raise or lower the signal
How it was run: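 HUVEC co-cultured with PBMC, compound dosed then read at 24 h; E-selectin measured by ELISA. Activity fitted bidirectionally against DMSO as negative control and baseline.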

[2] = read-out: Monokine induced gamma interferon (MIG), CXCL9 (gene 4283); assay: BSK_SAg_MIG: BioMAP Diversity Plus: SAg Assay for Monokine induced gamma interferon (MIG) Biomarker Activity (AID 2283092); conditions: primary human HUVEC with PBMC; actives raise or lower the signal
How it was run: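 HUVEC plus human PBMC co-culture, chemicals dosed and MIG (CXCL9) quantified by ELISA at 24 h. Bidirectional curve fitting against DMSO as negative control and baseline, so both gain and loss of signal count as activity.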

[3] = BSK_SAg_PBMCCytotoxicity: PBMC Cytotoxicity Assessment in the BioMAP Diversity Plus: SAg Assay (AID 2283093); conditions: primary human HUVEC with PBMC;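 also: fitted both ways against DMSO so a hit may be loss or gain of signal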;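 as to AC50: PBMC superantigen activated with SEB plus TSST-1 one hour after compound addition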
How it was run: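 PBMC viability by Alamar Blue reduction, fluorescence read at 546/580 nm after 6 h dye exposure. Cells were dosed 1 h before SEB plus TSST-1 activation (20 ng/mL final each), then held 90 h; endothelial/PBMC human co-culture.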

[4] = read-out: Interleukin-8 (IL8), CXCL8 (gene 3576); assay: BSK_SAg_IL8: BioMAP Diversity Plus: SAg Assay for Interleukin-8 (IL8) Biomarker Activity (AID 2283094); conditions: primary human HUVEC with PBMC; actives raise or lower the signal
How it was run: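 ELISA readout of IL-8 from a superantigen-activated endothelial/PBMC primary human co-culture, taken 24 h post-dosing and fitted in both directions against DMSO; parallel SRB total-protein staining flags overt cytotoxicity.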

[5] = BSK_SAg_Proliferation: Cell Proliferation Assessment in the BioMAP Diversity Plus: SAg Assay (AID 2283095); conditions: primary human HUVEC with PBMC;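 also: relative cell number as total protein by SRB absorbance in sub-confluent culture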
How it was run: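 Relative cell number in the endothelial cell/PBMC co-culture was quantified at 96 h by SRB staining (0.1% SRB, 10% TCA fixation, read at 560 nm). Curves were fitted in both directions relative to DMSO baseline.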

[6] = BSK_SAg_SRB: Viability Assessment in the BioMAP Diversity Plus: SAg Assay (AID 2283096); conditions: primary human HUVEC with PBMC;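 also: cells read one day after compound addition; hits may be either gain or loss of signal compared with DMSO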
How it was run: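 Compounds were added to a human vascular co-culture of umbilical vein endothelium and PBMC. After 24 h, parallel cultures were fixed with 10% TCA, stained with 0.1% sulforhodamine B and read at 560 nm. Gain or loss of signal was fitted relative to DMSO.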

[7] = biological target: human CYP2A6, CYP2A6 (gene 1548) (UniProt P11509); assay: NVS_ADME_hCYP2A6: NovaScreen (NVS) CYP450-related Enzyme Activity (ADME) Assay for human CYP2A6 (AID 2283099; active = hit-call score of the fitted dose curve at least 0.9, where 1 is the maximum)
human CYP2A6, CYP2A6 (gene 1548), sequence (P11509 whole entry, looked up): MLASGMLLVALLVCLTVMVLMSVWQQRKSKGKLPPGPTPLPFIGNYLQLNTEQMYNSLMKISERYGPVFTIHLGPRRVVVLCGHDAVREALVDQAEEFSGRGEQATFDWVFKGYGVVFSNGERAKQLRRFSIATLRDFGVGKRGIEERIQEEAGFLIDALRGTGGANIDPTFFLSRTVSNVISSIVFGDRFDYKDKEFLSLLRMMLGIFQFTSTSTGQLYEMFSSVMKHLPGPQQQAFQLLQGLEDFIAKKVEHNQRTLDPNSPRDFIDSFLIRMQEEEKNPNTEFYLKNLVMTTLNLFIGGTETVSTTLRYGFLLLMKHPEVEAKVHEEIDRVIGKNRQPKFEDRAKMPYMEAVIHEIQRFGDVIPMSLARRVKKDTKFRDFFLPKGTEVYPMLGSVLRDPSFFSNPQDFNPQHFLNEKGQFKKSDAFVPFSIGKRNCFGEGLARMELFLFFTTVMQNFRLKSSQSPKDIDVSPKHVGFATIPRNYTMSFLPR
Procedure: (§1) NVS_ADME_hCYP2A6 is a biochemical, single-readout assay that uses extracted gene-proteins from insect cells in a cell-free assay. Measurements were taken 0.5 hour after chemical dosing in a 96-well plate.NVS_ADME_hCYP2A6 is one of one assay component(s) measured or calculated from the NVS_ADME_hCYP2A6 assay. It is designed to make measurements of enzyme activity, a form of enzyme reporter, as detected with fluorescence intensity signals by Fluorescence technology.Data from the assay component NVS_ADME_hCYP2A6 was analyzed into 1 assay endpoint. This assay endpoint, NVS_ADME_hCYP2A6, was analyzed in the positive analysis fitting direction relative to Acetonitrile as the negative control and baseline of activity. Using a type of enzyme reporter, loss-of-signal activity can be used to understand changes in the enzymatic activity as they relate to the gene CYP2A6. Furthermore, this assay endpoint can be referred to as a primary readout, because this assay has produced multiple assay endpoints where this one serves a enzymatic activity function. To generalize the intended target to other relatable targets, this assay endpoint is annotated to the cyp intended target family, where the subfamily is xenobiotic metabolism.
(§2) Binding assays used specific radioligands (tritiated, iodinated) with non-radioactive competitive displacement ligands in agonist or antagonist protocols (as indicated) and various reference compounds and inhibitors to titrate specific binding to receptors and transporters. Most enzyme assays (CYPs, kinases, phosphatases, proteases, HDACs) used recombinant protein and specific substrates (fluorescence mostly, some colorimetric and radioactive) and inhibitors, followed by a biochemical separation of substrate and product. All assays for the biochemical HTS were initially run in duplicate at a single concentration (10 uM for CYP450 assays and 25 uM for all others). Assay-chemical combinations meeting a pre-defined threshold (e.g., 30% inhibition and other criteria defined below) were then run in singleton concentration-response format with maximum concentration of 20 uM for CYPs and 50 uM for all others. Each assay was run with positive and negative controls, and concurrent controls on every plate. The follow-up (secondary) screen tested active chemical-pairs in concentration series, as well as a few additional assays not tested in the primary screen, some selected negative inactives, and several cases re-run in the concentration series for confirmatory purposes.

[8] = biological target: human CYP1A1, CYP1A1 (gene 1543) (UniProt P04798); assay: NVS_ADME_hCYP1A1: NovaScreen (NVS) CYP450-related Enzyme Activity (ADME) Assay for human CYP1A1 (AID 2283100; active = hit-call score of the fitted dose curve at least 0.9, where 1 is the maximum)
human CYP1A1, CYP1A1 (gene 1543), sequence (P04798 whole entry, looked up): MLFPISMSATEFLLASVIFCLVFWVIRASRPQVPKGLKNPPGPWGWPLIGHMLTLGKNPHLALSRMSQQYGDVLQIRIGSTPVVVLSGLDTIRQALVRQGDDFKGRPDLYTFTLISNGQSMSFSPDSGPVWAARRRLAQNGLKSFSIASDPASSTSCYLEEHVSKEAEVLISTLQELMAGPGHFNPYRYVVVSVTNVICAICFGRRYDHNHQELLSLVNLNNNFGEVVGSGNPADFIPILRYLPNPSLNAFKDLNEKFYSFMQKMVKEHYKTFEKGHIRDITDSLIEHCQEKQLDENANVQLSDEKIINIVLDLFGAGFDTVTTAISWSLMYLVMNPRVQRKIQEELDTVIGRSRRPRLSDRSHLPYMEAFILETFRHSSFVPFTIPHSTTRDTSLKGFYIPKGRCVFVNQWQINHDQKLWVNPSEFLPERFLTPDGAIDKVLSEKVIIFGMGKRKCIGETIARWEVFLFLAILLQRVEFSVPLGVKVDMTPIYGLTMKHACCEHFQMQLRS
How it was run: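 Cell-free fluorescence assay of recombinant human CYP1A1 activity with a specific substrate, read 1 h after dosing. Compounds were screened in duplicate at 10 uM, then hits tested in concentration-response up to 20 uM; acetonitrile served as baseline.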

[9] = biological target: human CYP2B6, CYP2B6 (gene 1555) (UniProt P20813); assay: NVS_ADME_hCYP2B6: NovaScreen (NVS) CYP450-related Enzyme Activity (ADME) Assay for human CYP2B6 (AID 2283101; active = hit-call score of the fitted dose curve at least 0.9, where 1 is the maximum)
human CYP2B6, CYP2B6 (gene 1555), sequence (P20813 whole entry, looked up): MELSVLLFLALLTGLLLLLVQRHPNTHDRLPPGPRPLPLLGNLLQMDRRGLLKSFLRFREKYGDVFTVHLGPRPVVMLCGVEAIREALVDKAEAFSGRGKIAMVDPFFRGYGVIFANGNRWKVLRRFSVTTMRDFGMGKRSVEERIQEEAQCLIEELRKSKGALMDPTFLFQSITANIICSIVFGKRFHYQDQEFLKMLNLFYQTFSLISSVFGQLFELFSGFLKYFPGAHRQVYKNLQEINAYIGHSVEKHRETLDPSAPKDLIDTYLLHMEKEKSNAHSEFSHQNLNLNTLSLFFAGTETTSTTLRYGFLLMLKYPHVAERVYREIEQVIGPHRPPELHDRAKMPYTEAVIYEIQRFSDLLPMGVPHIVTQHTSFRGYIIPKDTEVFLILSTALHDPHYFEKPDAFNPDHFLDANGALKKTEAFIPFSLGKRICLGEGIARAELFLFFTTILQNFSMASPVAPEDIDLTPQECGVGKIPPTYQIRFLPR
How it was run: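 Recombinant human CYP2B6 with fluorogenic substrate, read by fluorescence intensity 1 h after dosing. Primary screen in duplicate at 10 uM, actives followed in concentration series; signal loss relative to acetonitrile control.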

[10] = biological target: human CYP19A1, CYP19A1 (gene 1588) (UniProt P11511); assay: NVS_ADME_hCYP19A1: NovaScreen (NVS) CYP450-related Enzyme Activity (ADME) Assay for human CYP19A1 (AID 2283098; active = hit-call score of the fitted dose curve at least 0.9, where 1 is the maximum)
human CYP19A1, CYP19A1 (gene 1588), sequence (P11511 whole entry, looked up): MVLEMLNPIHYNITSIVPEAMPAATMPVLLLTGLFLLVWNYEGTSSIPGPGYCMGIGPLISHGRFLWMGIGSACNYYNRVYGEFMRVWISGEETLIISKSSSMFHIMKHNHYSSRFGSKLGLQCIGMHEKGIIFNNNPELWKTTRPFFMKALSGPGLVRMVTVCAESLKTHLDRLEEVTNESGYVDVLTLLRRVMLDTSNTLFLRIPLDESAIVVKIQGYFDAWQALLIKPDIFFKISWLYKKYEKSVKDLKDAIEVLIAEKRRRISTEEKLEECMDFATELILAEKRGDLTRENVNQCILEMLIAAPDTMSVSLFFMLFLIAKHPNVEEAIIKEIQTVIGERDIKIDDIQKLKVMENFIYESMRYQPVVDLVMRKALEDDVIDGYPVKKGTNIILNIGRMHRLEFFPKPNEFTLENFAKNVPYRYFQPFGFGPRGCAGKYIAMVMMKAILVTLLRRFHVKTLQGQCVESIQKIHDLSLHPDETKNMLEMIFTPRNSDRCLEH
Procedure: as §1, with “NVS_ADME_hCYP19A1” for “NVS_ADME_hCYP2A6”, “gene-proteins” for “gene-proteins from insect cells”, “384-well plate.NVS_ADME_hCYP19A1” for “96-well plate.NVS_ADME_hCYP2A6”, “NVS_ADME_hCYP19A1,” for “NVS_ADME_hCYP2A6,”, “CYP19A1.” for “CYP2A6.”, “steroidogenesis-related.” for “xenobiotic metabolism.”
as §2, with “Assay-chemical combinations meeting a pre-defined threshold (e.g., 30% inhibition and other criteria defined below) were then run in singleton concentration-response format with maximum concentration of 20 uM for CYPs and 50 uM for all others.” left out

Measured: AC50

E-selectin (Homo sapiens), sequence (P16581 whole entry, looked up): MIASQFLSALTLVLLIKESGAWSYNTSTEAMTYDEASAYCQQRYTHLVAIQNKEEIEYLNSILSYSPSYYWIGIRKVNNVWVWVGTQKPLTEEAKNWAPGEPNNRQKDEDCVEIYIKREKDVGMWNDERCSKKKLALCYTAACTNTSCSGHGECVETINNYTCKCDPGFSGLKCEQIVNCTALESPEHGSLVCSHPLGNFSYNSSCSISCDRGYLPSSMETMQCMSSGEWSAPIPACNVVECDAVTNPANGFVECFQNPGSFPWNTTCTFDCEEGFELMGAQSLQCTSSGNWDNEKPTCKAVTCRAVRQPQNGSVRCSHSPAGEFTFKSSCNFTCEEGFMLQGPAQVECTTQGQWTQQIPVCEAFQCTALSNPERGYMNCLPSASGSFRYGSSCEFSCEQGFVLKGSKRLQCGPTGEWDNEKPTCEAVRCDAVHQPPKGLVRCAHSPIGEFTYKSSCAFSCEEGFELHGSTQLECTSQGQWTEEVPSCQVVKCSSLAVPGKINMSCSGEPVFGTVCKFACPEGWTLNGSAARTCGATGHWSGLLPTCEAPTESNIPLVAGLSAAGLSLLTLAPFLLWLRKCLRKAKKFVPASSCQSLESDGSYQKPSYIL

CCCC(=O)OCCC(C)C
inactive: [1] | [2] | [3] | [4] | [5]

CC(C)(C)c1csc(-c2cc3cc(OCc4ccccc4CC(=O)O)ccc3o2)n1
active: [1] 32.1 µM | [2] 38.5 µM | [4] 15.5 µM | [5] 20.1 µM

CC(C)(O)c1ccc(CNC(=O)c2cccnc2Oc2ccc3nonc3c2)cc1
active: [1] 1.4 µM
inactive: [2] | [3] | [4] | [5]

CCCOC(=O)c1cc(O)c(O)c(O)c1
active: [1] 14.3 µM | [5] 17 µM
inactive: [2] | [3] | [4] | [6]

CCN(CC)C(=O)c1cc(S(=O)(=O)Cc2ccccc2)c(N2CCC(c3ccccc3)CC2)cc1N(CC)CCN(C)C
active: [1] 11.4 µM | [2] 15.2 µM | [3] 6.84 µM | [4] 5.2 µM | [5] 5.1 µM

CCCCCCCC[Si](OCC)(OCC)OCC
inactive: [2] | [4] | [5]
active: [1] 20.7 µM | [3] 18.7 µM | [6] 31.7 µM

CC[C@H](NC(=O)c1cc(F)ccc1NS(=O)(=O)c1cccc2cccnc12)c1ccccc1
inactive: [2] | [3] | [7]
active: [1] 4 µM | [4] 8.99 µM | [5] 22.5 µM

CCCCOC(=O)CC(CC(=O)OCCCC)(OC(C)=O)C(=O)OCCCC
inactive: [1] | [2] | [3] | [4] | [5]

O=C(O)Cn1c(=O)n(Cc2ccc(Br)cc2F)c(=O)c2ccc(Cl)cc21
inactive: [1] | [2] | [3] | [4] | [5] | [6]

CN(C)c1ccc(C(=C2C=CC(=[N+](C)C)C=C2)c2ccc(N(C)C)cc2)cc1
active: [1] 0.223 µM | [2] 1.61 µM | [3] 5.83 µM | [4] 0.148 µM | [5] 0.693 µM | [8] 2.02 µM | [9] 6.7 µM

Cc1ccc(C(C)C)cc1
inactive: [1] | [2] | [3] | [4] | [5]

CCCCCCCCN(C)CCCCCCCC
inactive: [1] | [2] | [3] | [4] | [5] | [6]

Oc1ccc2ccccc2c1
active: [1] 10.8 µM
inactive: [2] | [3] | [4] | [5]

CCOC(=O)O[C@H](C)OC(=O)c1ccc2c(c1)cc(C(=O)NC1CCN(C(C)C)CC1)n2Cc1cc(-c2ccc(Cl)s2)on1
active: [1] 8.76 µM | [2] 8.05 µM | [3] 2.82 µM | [4] 6.18 µM | [5] 2.37 µM | [6] 6.18 µM
inactive: [7]

O=c1c(-c2ccc(O)cc2)coc2cc(O)cc(O)c12
inactive: [9]
active: [1] 24.9 µM | [2] 29.7 µM | [3] 20 µM | [4] 20 µM | [5] 15.6 µM

CC/C(=C(/CC)c1ccc(O)cc1)c1ccc(O)cc1
active: [1] 8.84 µM | [2] 31.9 µM | [4] 13.4 µM | [5] 11.8 µM

CCN(Cc1cccnc1)C(=O)c1cccc(Cl)c1[C@]1(C)C(=O)N(Cc2ccc(OC)cc2OC)c2ccc(Cl)cc21
active: [1] 7.27 µM | [4] 3.93 µM | [5] 7.09 µM
inactive: [2] | [3] | [8] | [9]

c1ccc2ccccc2c1
inactive: [1] | [2] | [4] | [5]

NC(=O)c1nc(-c2cccc(-c3cc(F)ccc3OCC(F)(F)C(F)(F)F)c2)n[nH]1
active: [1] 19.3 µM | [2] 40.3 µM | [3] 35.7 µM | [4] 18.2 µM | [5] 26.2 µM

O=CCCCC=O
active: [1] 30.3 µM | [3] 20.6 µM | [5] 32.8 µM
inactive: [2] | [4]

c1ccc2n[nH]nc2c1
inactive: [1] | [2] | [3] | [4] | [5] | [6]

CCCCCCCCCCCC[N+](C)(C)C
active: [1] 32.2 µM | [2] 29.4 µM | [3] 20 µM | [5] 6.09 µM

CCN(Cc1cccc(S(=O)(=O)O)c1)c1ccc(C(=C2C=CC(=[N+](CC)Cc3cccc(S(=O)(=O)O)c3)C=C2)c2ccccc2S(=O)(=O)[O-])cc1
active: [3] 10 µM | [5] 9.61 µM
inactive: [1] | [2] | [4] | [6]

COc1ccc2cc(S(=O)(=O)N[C@H](CC(=O)N[C@H](Cc3ccc(CN4[C@H](C)CCC[C@@H]4C)cc3)C(=O)N(C)C(C)C)c3ccc4c(c3)OCO4)ccc2c1
inactive: [8]
active: [1] 31.7 µM | [2] 35.2 µM | [3] 14.6 µM | [4] 14.8 µM | [5] 12 µM

CCCCCCCCOC(=O)c1cc(O)c(O)c(O)c1
active: [1] 16 µM | [2] 30.4 µM | [3] 27.7 µM | [4] 11.5 µM | [5] 5.52 µM | [9] 10.1 µM

CN(C)C(=O)C1(N2CCCCC2)CCN(CC[C@@]2(c3ccc(Cl)c(Cl)c3)CN(C(=O)c3ccccc3)CCO2)CC1
active: [1] 28.3 µM | [2] 31.7 µM | [3] 15.4 µM | [4] 12 µM | [5] 5.91 µM

O=c1[nH]sc2ccccc12
active: [1] 12.3 µM | [2] 28.8 µM | [3] 3.66 µM | [4] 23.2 µM | [5] 0.77 µM | [6] 26.8 µM | [8] 5.11 µM | [9] 0.721 µM

CCCCCCCCOc1ccc(C(=O)c2ccccc2)c(O)c1
inactive: [1] | [2] | [3] | [4] | [10]
active: [5] 15 µM

COc1cccc([C@H](O)C2CCN(CCc3ccc(F)cc3)CC2)c1OC
inactive: [1] | [2] | [3] | [4] | [5] | [6]

CC(C)(C)c1cc(/C=C2\SC(N)=NC2=O)cc(C(C)(C)C)c1O
active: [1] 7.42 µM | [2] 27.6 µM | [3] 11.1 µM | [4] 8.74 µM | [5] 7.44 µM | [6] 26.6 µM

Cc1oc2c(NC(=O)c3c(Cl)cccc3Cl)cccc2c1C(C)(C)O
active: [1] 7.6 µM | [3] 14.2 µM | [5] 20.6 µM | [8] 2.39 µM
inactive: [2] | [4]

COc1cc(C(=O)NC2CCN(C)CC2)ccc1Nc1ncc2c(n1)N(C1CCCC1)CC(F)(F)C(=O)N2C
active: [1] 11.4 µM | [2] 14.4 µM | [3] 13.8 µM | [4] 10.2 µM | [5] 5.59 µM

CCCCCc1ccc(N)cc1
inactive: [1] | [2] | [3] | [4] | [5] | [6]

O=C(O)c1ccccc1-n1cc(C(=O)O)c(=O)c2cc(Nc3c(F)cc(F)cc3Cl)c(Cl)cc21
inactive: [1] | [2] | [3] | [4] | [5] | [6]

Cc1cccc2ccccc12
inactive: [1] | [2] | [3] | [4] | [5] | [6]

CC1(C)NC(=O)N(c2ccc([N+](=O)[O-])c(C(F)(F)F)c2)C1=O
active: [9] 7.49 µM
inactive: [1] | [2] | [3] | [4] | [5] | [6]
